Laboratory results taken from PubChem BioAssay AID624300 (Southern Research Specialized Biocontainment Screening …, 2012).
The whole screen tested about 2,400 compounds, of which about 360 (15%) were called active.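 Rule for the calls: active = viability falls under 70% at one or more tested concentrations, taken as toxicity; inactive = viability stays over 70% at every dose.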 Not all results are given here. Potency and affinity values are given separately.

assay: HeLa cell cytotoxicity, dose response, cytotoxicity control for MgcRacGAP inhibitor project (AID 624300); settings: CellTiter-Glo luminescence, 24 h; series mostly up to 100 µM; viability: at the top concentration;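 note: 100% = median of untreated control wells on the same plate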

SMILES	viability
COc1cc(/C=C/C(=O)OC(C)C(=O)Nc2c(C)n(C)n(-c3ccccc3)c2=O)ccc1O (stereo not drawn)	99.9% (inactive)
COc1cc(/C=N/NC(=O)c2nnn(-c3nonc3N)c2C(C)C)ccc1O	96.8% (inactive)
CCN1CCN(CCOc2ccc(Br)cc2C)CC1	95.3% (inactive)
COc1ccc(-c2cn[nH]c2-c2ccc(O)cc2O)cc1	101% (inactive)
COc1ccccc1-c1cn[nH]c1-c1ccc(O)cc1O	104% (inactive)
CN1CCN(Cc2coc3c(Cl)cc(Cl)cc3c2=O)CC1	101% (inactive)
CN1C(=O)C2C(c3ccc(N(C)C)cc3)=NN(Cc3ccccc3)C2C1=O (stereo not drawn)	97% (inactive)
CC(C(=O)Nc1ccc2c(c1)OCO2)N1CCN(C)CC1 (stereo not drawn)	101% (inactive)
CCN(CC)CCCNCC(=O)Nc1cc(C)on1	105% (inactive)
CCN(CC)CCn1c2ccccc2c(=O)c2c(O)ccc(O)c21	93% (inactive)
COc1ccc(-n2c(=O)c3c4c(sc3n3c(=S)[nH]nc23)CCCC4)cc1	96.4% (inactive)
c1cc2c(cc1CNc1ccc(N3CCOCC3)cc1)OCO2	99.3% (inactive)
COc1cc(/C=N/n2c(C3CCCCC3)n[nH]c2=S)ccc1O	89.1% (inactive)
CN1CCN(/N=C/c2nc(-c3ccc(Cl)cc3)n3ccccc23)CC1	98.7% (inactive)
Oc1ccc(N2CCN(C(c3cccs3)c3nnnn3CCc3ccccc3)CC2)cc1 (stereo not drawn)	107% (inactive)
Cc1ccc(NC(=O)CCC(=O)N/N=C/c2ccc(O)cc2)cc1	102% (inactive)
Cn1cccc1CC(=O)N/N=C/C=C/c1ccco1	102% (inactive)
Cc1ccc(Nc2n[nH]c(=S)s2)c(C)c1	96.7% (inactive)
O=C(CNC1CC1)Nc1cc(C(F)(F)F)ccc1Cl	90.3% (inactive)
CCC1=NN2C(=N)/C(=C\c3ccc(SCc4ccco4)o3)C(=O)N=C2S1	97.1% (inactive)
CCOc1cc(/C=N/NC(=O)c2ccccc2OCc2ccc(F)cc2)ccc1O	82.5% (inactive)
O=C(COc1ccccc1[N+](=O)[O-])N/N=C/c1ccc(O)cc1	106% (inactive)
O=C(N/N=C/c1ccc(O)c(O)c1)c1cccc(S(=O)(=O)N2CCCCC2)c1	91.9% (inactive)
CCOC(=O)Nc1ccc(OC(=O)Oc2ccc(NC(=O)OCC)cc2)cc1	103% (inactive)
CC(=O)Nc1ccc(OC(=O)c2cc3ccccc3oc2=O)cc1	112% (inactive)

SMILES	viability
C=CCc1cc(C=Nc2ccc(N3CCOCC3)cc2)cc(OCC)c1O	103% (inactive)
CCc1nnc(N/N=C/c2c(C)[nH]c3ccccc23)n1N	88.7% (inactive)
CCN1CCN(C(C)C(=O)NC2CCCCC2)CC1 (stereo not drawn)	100% (inactive)
C/C(=N/Nc1ccc(C(=O)O)cc1)c1ccc2c(c1)Nc1ccccc1S2	103% (inactive)
C/C(=N\NC(=O)c1ccccc1F)c1ccc2c(c1)Nc1ccccc1S2	87.5% (inactive)
N#CC1=C(S)N(c2ccccc2)C2(CCCCC2)NC1=O	96.7% (inactive)
CC1(C)O[C@@H]2[C@H](O1)[C@@H](COS(=O)(=O)O)O[C@H]2n1c(=S)[nH]c2c(=O)[nH]c(N)nc21	97.4% (inactive)
Cc1c(N(C)C)nc2ccccc2c1N	105% (inactive)
O=C(O)CC1SC(=Nc2ccc(O)cc2)NC1=O (stereo not drawn)	99% (inactive)
COc1cc(/C=N/NC2=NCCCCC2)ccc1O	106% (inactive)
S=c1[nH]nc(Nc2ccccc2Cl)s1	93.5% (inactive)
Cc1cc(/C=C2\SC(=S)NC2=O)c(C)[nH]1	89.5% (inactive)
COc1cc(/C=C2\SC(=Nc3ccc(Cl)c(C(=O)O)c3)NC2=O)c(Br)c(Br)c1O	104% (inactive)
O=C1NC(=S)S/C1=C\C=C\c1ccc([N+](=O)[O-])o1	80.3% (inactive)
O=C1NC(=NCc2ccccc2)S/C1=C/c1ccc(O)cc1	100% (inactive)
CCOC(=O)C1CCN(Cc2cccc(Oc3ccccc3)c2)CC1	94.7% (inactive)
COc1cc(/C=N/NC(=O)c2cn(-c3cccc(C)n3)cn2)ccc1O	102% (inactive)
COc1cc([C@H]2OC[C@H]3[C@@H]2CO[C@H]3c2ccc(O)c(OC)c2)ccc1O	91.9% (inactive)
O=C(CN1CCN(c2ccc(O)cc2)CC1)N(C1CC1)C1CCS(=O)(=O)C1 (stereo not drawn)	104% (inactive)
N#C/C(=C/c1ccc(O)c(O)c1)C(=O)NCc1ccc(Cl)cc1	80.4% (inactive)
COc1ccc(CNCC(=O)Nc2cc(OC)cc(OC)c2)cc1	98% (inactive)
C=CCc1ccc(OCCOCCNCCCC)c(OC)c1	97.1% (inactive)
COc1ccc(NC2CCCN(C(=O)c3ccc4[nH]c(C)c(C)c4c3)C2)cc1 (stereo not drawn)	99% (inactive)
Cc1ccc(NC(=O)CCC(=O)N/N=C/c2ccc(O)cc2O)cc1	108% (inactive)
Cc1cccc(C=Nc2ccc3c4c(cccc24)CC3)c1O	106% (inactive)

SMILES	viability
Cc1ccc(O)c(N=Cc2sc3ccccc3c2Cl)c1	91.1% (inactive)
Cc1ccc(O)c(N=Cc2cc(Cc3ccccc3)cc([N+](=O)[O-])c2O)c1	96.8% (inactive)
C=CCc1cccc(C=Nc2cc(Br)ccc2O)c1O	86.5% (inactive)
O=C(CN1CCN(c2ccccn2)CC1)Nc1ccc(F)cc1	89.7% (inactive)
CCOc1cc(C=NNC(=O)c2cccc(S(=O)(=O)N3CCCC3)c2)ccc1O	91.9% (inactive)
COCCCNC(=O)/C(C#N)=C/c1c(N2CCN(c3ccc(OC)cc3)CC2)nc2c(C)cccn2c1=O	89.9% (inactive)
O=C(c1ccco1)N1CCN(Cc2cccc([N+](=O)[O-])c2)CC1	106% (inactive)
COc1cc(/C=N/N(C)c2ccccc2)ccc1O	83% (inactive)
COc1cc(OC)c(OC)cc1/C=N/N(C)c1ccccc1	109% (inactive)
COc1ccc(Cn2c(O)c(/C=N/NC(=O)c3cccnc3)c3ccccc3c2=O)cc1	111% (inactive)
CCOC(=O)c1[nH]c2ccccc2c1NC(=S)Nc1ccccc1C	106% (inactive)
CCN(CC)S(=O)(=O)c1ccc(C)c(NC(=O)CN2CCN(C)CC2)c1	100% (inactive)
Oc1ccc(/C=N/Nc2cccc(Cl)n2)c(O)c1	91.5% (inactive)
Oc1ccc(/C=N/Nc2cc(N3CCOCC3)nc(N3CCOCC3)n2)cc1	92.5% (inactive)
Oc1ccc(/C=N/Nc2nc(N3CCCC3)nc(N3CCCC3)n2)cc1O	102% (inactive)
Cc1nc(Cl)cc(N/N=C/c2ccc(O)cc2O)n1	100% (inactive)
CCOc1cc(/C=N/n2cnnc2)ccc1O	99.9% (inactive)
CC1CCC/C(=C\Nc2ccc(O)cc2)C1=O (stereo not drawn)	106% (inactive)
CCOCCCNC(=O)CN1CCN(c2ccc(F)cc2)CC1	96.4% (inactive)
O=C(NN=Cc1ccc(O)cc1)c1ccccc1NS(=O)(=O)c1cccs1	93.7% (inactive)
CC(C)=C(NC(=O)c1ccccc1)C(=O)N/N=C/c1ccc(O)cc1	104% (inactive)
C=CCc1cc(Cl)ccc1OCCNCCN1CCOCC1	101% (inactive)
CCCS(=O)(=O)N1CCN(C2Cc3ccccc3C2)CC1	106% (inactive)
